MBNL1 CUG block: qHTS Assay for Inhibitors of MBNL1-poly(CUG) RNA binding. Potency, µM (highest dose often 57.5 µM), usual class: inhibitors. 0.036% of 280,000 active. AID 2675, 2010. TR-FRET MBNL1-His/biotin-(CUG)12 binding, 665/545 ratio. Muscleblind-like protein 1 (Homo sapiens), Q9NR56; active = well fitted inhibition curve with a large enough effect in the signal ratio, with a control signal flat, not every such curve was filed as active; inconclusive = small, poorly fitted or top-dose-only effect, or effect the other way, or a change in a side signal; inactive = no such curve, though single readings can be large or run the other way; the % refers to the signal ratio
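Compound titration spanned 92 nM–58 uM against the MBNL1-His/biotin-(CUG)12 complex. After 60 min at room temperature with 5 nM streptavidin-XL665 and 0.055 ng/ul terbium anti-His, ratiometric 665/545 nm emission (Ex 340 nm) normalized to controls.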
CBFb-RUNX1 inh: qHTS Assay for Compounds Blocking the Interaction Between CBF-beta and RUNX1 for the Treatment of Acute Myeloid Leukemia; Runt-related transcription factor 1 (Homo sapiens) + Core-binding factor subunit beta …; AlphaScreen CBFb-His/RUNX1-biotin binding, biochemical; Potency, µM (series often up to 59.8 µM), most hits filed as inhibitors; 230,000 tested, under 10 active
Target sequence (Q01196 whole entry, looked up): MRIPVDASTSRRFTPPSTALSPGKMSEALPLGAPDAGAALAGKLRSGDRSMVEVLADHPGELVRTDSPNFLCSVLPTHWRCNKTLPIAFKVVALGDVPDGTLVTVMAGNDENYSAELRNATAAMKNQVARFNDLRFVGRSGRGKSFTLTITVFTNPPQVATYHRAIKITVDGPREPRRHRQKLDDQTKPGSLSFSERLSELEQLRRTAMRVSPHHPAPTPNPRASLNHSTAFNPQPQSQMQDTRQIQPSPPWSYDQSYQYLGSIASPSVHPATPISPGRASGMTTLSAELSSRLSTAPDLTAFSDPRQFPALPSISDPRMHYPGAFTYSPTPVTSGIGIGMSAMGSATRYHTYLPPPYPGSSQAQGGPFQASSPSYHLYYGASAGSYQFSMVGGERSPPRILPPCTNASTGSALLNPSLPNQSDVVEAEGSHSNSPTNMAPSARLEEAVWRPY
Target sequence (Q13951 whole entry, looked up): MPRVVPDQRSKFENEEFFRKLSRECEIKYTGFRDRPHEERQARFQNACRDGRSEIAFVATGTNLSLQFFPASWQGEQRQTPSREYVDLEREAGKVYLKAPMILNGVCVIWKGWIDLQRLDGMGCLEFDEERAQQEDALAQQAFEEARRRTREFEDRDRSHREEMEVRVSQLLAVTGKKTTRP
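Compounds were screened at multiple concentrations against a preformed CBF-beta(His)/RUNX1(biotin) complex (30 nM of each) for 15 min at room temperature, followed by 90 min with nickel and streptavidin beads and AlphaScreen reading.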
a7 integrin act: qHTS for Activators of Integrin-Mediated Alleviation for Muscular Dystrophy; alpha7betagal myoblasts, beta-gal FDG fluorescence, 48 h; Potency, µM (titrated, usually from 38.3 µM), most hits filed as activators; 0.064% of 350,000 active; note: nearly all actives have a fitted effect of over 60% in size
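alpha7betagal+/- myoblasts (passage 13, 250/well) treated 48 h at 37C with compounds at 1:260 dilution of DMSO stock. Lysed, then beta-galactosidase activity read as FDG fluorescence (ex 480/em 540) after 30 min, with pre-read for autofluorescence.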
DRD3 agonist: qHTS of D3 Dopamine Receptor Agonist: qHTS | D3R DiscoveRx beta-arrestin cells, luminescence, 90 min | 0.58% of 410,000 active | max activation, % | AID 652048, 2013; in the data active = max activation above about 30%
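Agonist mode: compounds and dopamine controls were applied to plated cells for 90 min at 37 degrees C after an overnight attachment at 1500 cells/well. Luminescent read-out followed 30 - 60 minutes at room temperature with DiscoveRx detection reagent.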
D3 antag: qHTS of D3 Dopamine Receptor Antagonist: qHTS. D(3) dopamine receptor (Homo sapiens), P35462. max response, negative = inhibition, %. 2.5% of 360,000 active. D3R cells, DiscoveRx beta-arrestin luminescence, antagonist mode; stronger effect = lower value; in the data active = max response below about -50%; inconclusive = no clear call, values can overlap the other calls
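Cells expressing the human receptor were seeded at 1500 cells/well, incubated overnight at 37 degrees C in 5% CO2, then exposed to library compounds with dopamine controls for 90 minutes at 37 degrees C before luminescent detection.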
PTHR1 ag: qHTS for PTHR1 Agonists: Primary Screen; 0.075% of 410,000 active; Parathyroid hormone/parathyroid hormone-related peptide receptor (Homo sapiens), Q03431; Potency, µM (doses to about 115 µM), hits mostly activators; AID 743266, 2014; HEK293 GP2 PTHR1 cells, GloSensor cAMP luminescence, 1 h; note: nearly all actives have a fitted effect of over 55% in size
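HEK-293-derived GP2 cells expressing PTHR1 and a GloSensor cAMP reporter, 3,000/well, plated overnight, given luciferin plus IBMX (each 0.5 mM as added) for 1 h at 37 °C, then compound for 1 h at 37 °C. Luminescence was read after 15 min at room temperature.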
Numbers stand for hits; n = inactive; u = inconclusive; x = no result given; [ ] = dose if it differs, or a comment. Rows were chosen to be rich in hits. Some 2.8% of all compounds tested hit in one or more screens of this group. Unless noted, calls come from the whole dose curve; as a rule, active = well fitted curve in the direction sought with a large enough effect; inconclusive = small, poorly fitted or top-dose-only effect, or another doubt; inactive = no such curve, though single readings can be large; an effect the other way counts as inactive or inconclusive.

SMILES	MBNL1 CUG block	CBFb-RUNX1 inh	a7 integrin act	DRD3 agonist	D3 antag	PTHR1 ag
Cc1ccc(OCC(O)CN2CCN(Cc3ccc4c(c3)OCO4)CC2)c(C)c1 (stereo not drawn)	n	n	n	n	-60	n
Clc1ccc(SCCCN2CCCCC2)cc1	x	n	n	n	-80	n
O=C(c1cc2ccccc2o1)N1CCN(Cc2ccc3c(c2)OCO3)CC1	n	x	n	n	-104.4	n
OCC[C@H]1C[C@H](O)[C@@H](O)[C@]2(Cc3ccccc3O2)O1	x	x	n	n	-67.8	n
CCCCCCSc1ccc([C@H]2N[C@@](Cc3ccccc3)(C(=O)OC)[C@H]3C(=O)N(C)C(=O)[C@@H]23)cc1	x	x	n	n	-51	n
CC(CN1CCCCC1)OC(=O)c1ccc(Cl)cc1 (stereo not drawn)	n	n	n	n	-56	n
COc1ccc(/C=C/c2ccccc2)cc1[C@H]1[C@@H]2C=CCC[C@@]2(C)C(=O)N1Cc1ccccc1	n	n	n	n	-66	n
COc1cc(-c2cc(C(=O)OCC(=O)NC3CC3)c3ccccc3n2)cc(OC)c1OC	x	x	n	32	n	n
C=CCSc1nnc(NC(=O)CCNC(=O)c2ccccc2Cl)s1	x	x	n	n	n	n
Cc1ccsc1C(=O)NCc1ccc(F)cc1	n	x	n	n	n	n
COCCOCC(O)CN1CCN(c2ccc(C)cc2)CC1 (stereo not drawn)	n	n	n	n	-61.8	n
CCCn1c(SCC(=O)c2cc(C)n(-c3cc(C)on3)c2C)n[nH]c1=O	x	x	n	31	n	n
Cc1c(CCC(=O)NCCCn2ccnc2)c(=O)oc2c(C)c3occ(C(C)(C)C)c3cc12	n	x	n	n	n	n
Cn1c(=O)n2n(c1=O)[C@H]1[C@H](O)[C@H]3O[C@@H]3/C(=N/OC[C@@H](O)COCc3ccco3)[C@@H]1CC2	x	n[13.1 µM]	x	x	x	x
COCCCNC(=S)Nc1cc(C)c(C)cc1C	n	n	n	n	n	n
Cc1nc(-c2ccc(S(=O)(=O)N(Cc3ccccc3)C(C)C)cc2)co1	x	x	x	n	x	n
CC(C)CN(c1ccccc1)S(=O)(=O)c1nnc(NC(=O)c2ccco2)s1	n	x	n	n	-86	u
CCOc1ccccc1NC(=O)c1ccc(-n2cncn2)nc1	n	n	u	n	n	n
O=C(CN1C(=O)NC2(CCCc3ccccc32)C1=O)NCc1cccs1 (stereo not drawn)	x	x	n	n	n	n
C(#Cc1ccccc1)CN1CCN(c2ccccn2)CC1	n	n	n	n	u	n
N#C/C(=C\c1ccccc1)C(=O)Nc1sc2c(c1C(N)=O)CCC2	x	x	x	n	x	n
Cc1ccc(CNC(=O)COC(=O)c2cccc(S(=O)(=O)N3CCCCC3)c2)cc1	x	x	n	n	n	n
Cc1nn(-c2ccccc2)c(C)c1NC(=O)COc1ccc(C#N)cc1	n	n	n	n	n	n
CSCC[C@H](NC(=O)[C@H](CO)NC(=O)[C@H](Cc1ccc(O)cc1)NC(=O)[C@@H](N)CO)C(=O)N[C@@H](CCC(=O)O)C(=O)N[C@@H](Cc1cnc[nH]1)C(=O)N[C@@H](Cc1ccccc1)C(=O)N[C@@H](CCCNC(=N)N)C(=O)N[C@@H](Cc1c[nH]c2ccccc12)C(=O)NCC(=O)N[C@@H](CCCCN)C(=O)N1CCC[C@H]1C(=O)N[C@H](C(=O)NCC(=O)N[C@@H](CCCCN)C(=O)N[C@@H](CCCCN)C(=O)N[C@@H](CCCNC(=N)N)C(=O)N[C@@H](CCCNC(=N)N)C(=O)N1CCC[C@H]1C(=O)N[C@H](C(=O)N[C@@H](CCCCN)C(=O)N[C@H](C(=O)N[C@@H](Cc1ccc(O)cc1)C(=O)N1CCC[C@H]1C(=O)N[C@@H](CC(N)=O)C(=O)NCC(=O)N[C@@H](C)C(=O)N[C@@H](CCC(=O)O)C(=O)N[C@@H](CC(=O)O)C(=O)N[C@@H](CCC(=O)O)C(=O)N[C@@H](CO)C(=O)N[C@@H](C)C(=O)N[C@@H](CCC(=O)O)C(=O)N[C@@H](C)C(=O)N[C@@H](Cc1ccccc1)C(=O)N1CCC[C@H]1C(=O)N[C@@H](CC(C)C)C(=O)N[C@@H](CCC(=O)O)C(=O)N[C@@H](Cc1ccccc1)C(=O)O)C(C)C)C(C)C)C(C)C	x	n	x	x	x	x
CCCCn1c(N)c(N(CCOC)C(=O)Cn2c(=O)oc3ccccc32)c(=O)[nH]c1=O	x	x	n	95	n	n
O=C(NCCc1c[nH]c2ccccc12)C(=O)NCC(c1ccco1)N1CCN(c2ccccc2)CC1 (stereo not drawn)	x	n	n	41	n	n
CCOc1ccc(/C(O)=C2\C(=O)C(=O)N(CCN(C)C)C2c2cc(OC)ccc2OC)cc1Cl (stereo not drawn)	x	x	n	n	n	n
CC(CN1CCCC1)OC(=O)c1ccc(Br)cc1 (stereo not drawn)	n	x	n	n	-67	n
COc1cc2c3c(c1)C(C)=CC(C)(C)N3C(=O)C2=O	u	n	n	n	n	n

Bioassay records as filed in PubChem BioAssay.
